Source: PubChem BioAssay
Hits are enriched below; roughly 0.34% of the tested compounds scored in any of these assays.
Ba CapD inh = inhibitors of Bacillus anthracis CapD enzyme. purified CapD enzyme, fluorescence intensity read-out; active compounds read low. z-score (test concentration not listed). 140,000 tested, 0.23% active. AID 492967; in the data active = z-score mostly below about -2.9, no sharp cut-off; inactive = mostly above about -1.9
AID504770 = E. coli YBA685 growth inhibition, screen for V. cholerae RctB inhibitors; E. coli YBA685 rctB-dependent plasmid, OD600 growth, 3 h; active compounds read low; z-score (concentration not given with the values); 130,000 tested, 0.27% active; AID 504770; in the data active = z-score below about -2, passing the limit was not always enough
* marks the source's active call; other numbers are inactive results; · = not tested or not shown.

SMILES | Ba CapD inh | AID504770
N#Cc1nccnc1S(=O)(=O)c1cccs1 | 0.71 | -7.8*
O=C(Nc1ccc(Cl)cc1)c1c(O)nc2sc3ccccc3n2c1=O | -0.62 | ·
O=C(Oc1cccc2cccnc12)c1cccc(F)c1 | · | -1.4
O=C(c1cc2ccccc2o1)N1CCCC1c1nc2ccccc2s1 (configuration not stated) | · | -1
COc1ccc2ccccc2c1C1NC(=S)NC(C)=C1C(=O)Nc1cccc(C)c1C (configuration not stated) | -0.17 | ·
C(=N\n1cnnc1)/c1ccccc1 | 0.41 | -0.15
O=C(Cn1nc(Cc2ccncc2)c2ccccc2c1=O)NCCC1=CCCCC1 | -1.1 | -2.2*
CC1CCCCN1C(=O)Cn1ncc2c1-c1ccccc1OC2 (configuration not stated) | -4* | -1.1
CC(C)c1ccc(C2=CC(=O)C=CC2=O)cc1 | 5.7 | -2
O=c1c2ccccc2c(=O)c2c1c(N1CCOCC1)cc1oc3cc(Cl)ccc3[nH]c12 | -1.7 | ·
CC1(c2ccccc2)CC1(Br)Br (configuration not stated) | -0.2 | 0
Cc1ccc(N2C(=O)C(O)=CC2(O)c2ccccc2)cc1 (configuration not stated) | -1.1 | -0.15
[N-]=[N+]=c1c(=O)ccc2c(=O)c3ccccc3c(=O)c1=2 | -2.4 | -6.3*
N#C/C(=N\O)C(=O)c1ccco1 | -4.6* | -1.3
O=C(/C=C/c1ccccc1)C1=C(O)C(=O)N(CCO)C1c1ccc(F)cc1 (configuration not stated) | · | -0.35
COC(=O)c1ccc(OCC(=O)c2cc(C)n(-c3cc(C)on3)c2C)cc1 | · | 0.2
O=C(O)c1occc1-c1ccccc1 | · | -0.25
CC(Oc1cccc(Cl)c1)C(=O)O/N=C(\N)c1cccnc1 (configuration not stated) | -6* | -0.6
O=C(O)c1ccc2c(c1)C1C=CCC1C(c1ccc(Br)cc1)N2 (configuration not stated) | -1.4 | -0.15
CCOc1ccc(N(C)S(=O)(=O)c2ccc3[nH]cc(C(=O)N(C)Cc4ccccc4)c(=O)c3c2)cc1 | 0.55 | ·
N#C/C(=C\Nc1ccc(Br)cc1)c1nc(-c2ccccc2)cs1 | -0.33 | 0.15
O=c1[nH]n(CNc2ccc(F)cc2)c(=O)c2ccccc12 | -0.1 | 2.2
O=c1oc(-c2cccs2)ns1 | -8.9* | -0.25
Cc1ccc(C=Nc2ccc(C)cc2)cc1 | 0.12 | ·
O=C(NC1CCCC1)C(c1ccc(O)cc1)N(C(=O)Cn1nnc(-c2cccs2)n1)C1CCCC1 (configuration not stated) | · | 0.6
SMILES | Ba CapD inh | AID504770
C/C(=N/O)C1C(=O)c2ccccc2C1=O | -4.3* | 1.5
CC(=NCCc1ccccc1)C1=C(O)CSC1=O | · | 0
NC(=O)CSc1nnc(Cc2cc(=O)[nH]c(=O)[nH]2)n1-c1ccccc1 | -5* | -0.35
Cc1ccc(N2C(=O)NC(=O)/C(=C\c3cc(C)n(-c4cc(C(=O)O)cc(C(=O)O)c4)c3C)C2=O)cc1 | -1.1 | ·
O=C(O)c1cc(Nc2ccccc2C(=O)O)nc(Nc2ccccc2C(=O)O)n1 | -5.1* | -0.45
CCc1cc2c3c([nH]c2cc1S(=O)(=O)NC(C)(C)C)CCCC3=O | -0.51 | 1.4
C1CCC(CN2CCOCC2)CC1 | -0.075 | -1.1
COc1cc(NS(=O)(=O)c2ccc3c(c2)CCN3C(=O)CCC(=O)O)c(C(=O)O)cc1OC | -4.3* | 0.35
N#CC1=C(SCc2ccccc2)SC(c2ccccc2O)NC1=O (configuration not stated) | 0.51 | -3.4*
O=C1NCC(O)=C1/C=N/Nc1ccccc1 | -4.4* | -4*
CCOC(=O)c1c[nH]c(=S)[nH]c1=O | -7* | 0.55
CC1COc2c(F)c(F)cc3c(=O)c(C(=O)O)cn1c23 (configuration not stated) | 1.3 | -0.75
COc1cc(NC(=O)c2ccc3c(=O)n(-c4ccc(F)cc4)c(=S)[nH]c3c2)cc(OC)c1OC | 0.35 | ·
CC(=O)N(C(C)=O)c1nc(-c2ccccc2)cn1/N=C/c1ccccc1 | -7.1* | ·
N#Cc1ccc(SCCO)c([N+](=O)[O-])c1 | 0 | ·
CSc1nsc2nc(=O)c(/C=C3\C=CC(=O)C(O)=C3)c(N)n12 | -4.5* | 1.4
Cc1nc(-c2ccccc2)sc1C(=O)Nc1ccc(Cl)c(Cl)c1 | -0.02 | ·
O=S(=O)(c1ccc(NC(=S)NCc2ccco2)cc1)N1CCCc2ccccc21 | -0.19 | -0.65
COc1ccc(NC(=O)CN2CC(C)OC(C)C2)cc1OC (configuration not stated) | · | 0.95
N#C/C(=C\c1cccnc1)c1cccs1 | 58 | 0.2
O=C(NCc1ccccc1)N1CCN(C(c2ccc(F)cc2)c2ccc(F)cc2)CC1 | -0.96 | -2.9*
CC(C)(C)Nc1nc2c(s1)CCCC2 | · | -0.75
O=c1c2ccccc2c2nc3c(=O)c4ccccc4c3nc12 | · | -0.05
CCOc1ccc(C(=O)N[C@H](C(=O)NC2CCCCC2)C(C)C)cc1 | · | 2
Cc1ccc2nc(NC3=NC(C(=O)Nc4ccccc4)CC(=O)N3)nc(C)c2c1 (configuration not stated) | 0.49 | ·
SMILES | Ba CapD inh | AID504770
N#CSc1c(Cl)nc2sccn12 | -0.46 | -4.3*
c1ccc(C2=Nc3ccccc3SC2c2nc3ccccc3[nH]2)cc1 (configuration not stated) | -4.1* | 1.1
O=C(O)CCC(=O)c1ccc(Br)cc1 | -1.3 | -3.1*
CC1Cc2ccccc2N1CC(=O)Nc1ccc(SC(F)F)cc1 (configuration not stated) | · | -0.3
O=C(NCC1CCCO1)C1CCN(c2nnc(-n3cccc3)s2)CC1 (configuration not stated) | 0.16 | 0.25
CCOC(=O)C(Nc1cccc(F)c1)c1ccccc1 (configuration not stated) | -0.47 | 0.1
CNc1ccccc1C(=O)OCC(=O)c1ccccc1 | -0.13 | -3.2*
O=S(=O)(NC1CCN(Cc2ccccc2)C1)c1ccc(Cl)s1 (configuration not stated) | 0.7 | ·
COc1ccc(C2C(C(=O)/C=C/c3ccccc3)=C(O)C(=O)N2CCO)cc1 (configuration not stated) | -3.9* | -1
CCN1CSC(=S)N(Cc2ccccc2)C1 | 0.53 | -2.9*
Cn1c(-c2ccccc2)c(/C=C/C=C/C=C2/C(c3ccccc3)=[N+](C)c3ccccc32)c2ccccc21 | 24 | ·
O=C1CC(c2ccccc2)CC2=C1C(c1ccccc1)Nc1ccccc1N2 (configuration not stated) | -2.2 | -0.7
O=C(/C=C(\O)c1ccccc1)C(F)(F)C(F)F | -1.9 | -3.5*
Cc1nn(-c2ccc(F)cc2)nc1C(=O)Nc1ccc(Br)cc1 | 0.91 | ·
COc1ccc([N+](=O)[O-])cc1N1C(=O)C2C3c4ccccc4C(c4ccccc43)C2C1=O (configuration not stated) | -0.24 | ·
Cn1c(=O)c2ncnnc2n(C)c1=O | · | -2.3*
Cc1c(Cl)cccc1N1C(=O)C=CC1=O | 0.27 | -2.6*
COc1ccc(CCNC(=O)c2ccc3c(=O)n(-c4ccc(OC)c(OC)c4)c(=S)[nH]c3c2)cc1OC | 0.12 | ·
CCC(C1=C(O)CC(C)(C)CC1=O)C1=C(O)CC(C)(C)CC1=O | · | -0.75
CCCCC1(C)OC(=O)C(=Cc2ccc(OCC)c(OC)c2)C(=O)O1 (configuration not stated) | 0.49 | -0.1
Cn1cccc1/C=C1\CS/C(=C\c2cccn2C)C1=O | -0.27 | 1.1
CC(C)CS(=O)(=O)C1=NN2C(=N)/C(=C\c3ccco3)C(=O)N=C2S1 | -4.1* | 0.15
CCc1ccccc1NC(=O)Cn1cc2c(n1)CCCC2 | 0.1 | 0.25
O=C(Nc1nccs1)C1CCN(S(=O)(=O)c2ccccc2)CC1 | · | -2.3*
CC(=O)Nc1cccc(F)c1C(=O)O | -0.13 | ·
O=C1C=CC(=O)N1c1ccc(Cl)cc1Br | 0.31 | ·
CN(C)[C@@H]1C(=O)C(C(=O)NCN2CCCC2)=C(O)[C@@]2(O)C(=O)C3=C(O)c4c(O)cccc4[C@@](C)(O)C3CC12 (some centres not stated) | -3.1 | ·
O=C1C=CC(=O)C(c2ccc(C(=O)O)cc2)=C1 | -8* | 0.2
